In assay [1] the target is human CYP1A2, CYP1A2 (gene 1544) (UniProt P05177). The assay is described as follows: NVS_ADME_hCYP1A2: NovaScreen (NVS) CYP450-related Enzyme Activity (ADME) Assay for human CYP1A2 (AID 2283102).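 Note: potency for inhibition since loss of fluorescence marks reduced CYP1A2 activity.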 The procedure, abridged: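 Fluorescence-intensity enzyme activity read-out, taken 0.5 h post-dosing, using insect-cell-derived recombinant CYP1A2 and specific fluorescent substrate. Acetonitrile served as negative control/baseline. Single-concentration duplicate screen at 10 uM, then concentration-response follow-up.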

In assay [2] the target is human CYP2D6, CYP2D6 (gene 1565) (UniProt P10635). The assay is described as follows: NVS_ADME_hCYP2D6: NovaScreen (NVS) CYP450-related Enzyme Activity (ADME) Assay for human CYP2D6 (AID 2283107). The method, boiled down: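 Fluorescence intensity read 1 h post-dosing; insect-cell-expressed recombinant protein with fluorogenic substrate, no cells. Activity is scored as signal loss relative to acetonitrile baseline, first at a single 10 uM concentration in duplicate, then as concentration series for confirmed actives.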

The target in assay [3] is human CYP2C9, CYP2C9 (gene 1559) (UniProt P11712). The assay is described as follows: NVS_ADME_hCYP2C9: NovaScreen (NVS) CYP450-related Enzyme Activity (ADME) Assay for human CYP2C9 (AID 2283108). The method, boiled down: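 Cell-free assay of recombinant human CYP2C9 produced in Sf9 cells, with enzyme activity read by fluorescence intensity 0.75 h after compound addition. Loss of signal versus an acetonitrile negative control indicates inhibition. Primary screen used 10 uM in duplicate; actives were retested in concentration series.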

For assay [4], the target named is Cytochrome P450 3A4 (Homo sapiens) (UniProt P08684). The assay is described as follows: NVS_ADME_hCYP3A4: NovaScreen (NVS) CYP450-related Enzyme Activity (ADME) Assay for human CYP3A4 (AID 2283110). On the procedure:
(§1) NVS_ADME_hCYP3A4 is a biochemical, single-readout assay that uses extracted gene-proteins from insect cells in a cell-free assay. Measurements were taken 0.33 hour after chemical dosing in a 96-well plate.NVS_ADME_hCYP3A4 is one of one assay component(s) measured or calculated from the NVS_ADME_hCYP3A4 assay. It is designed to make measurements of enzyme activity, a form of enzyme reporter, as detected with fluorescence intensity signals by Fluorescence technology.Data from the assay component NVS_ADME_hCYP3A4 was analyzed into 1 assay endpoint. This assay endpoint, NVS_ADME_hCYP3A4, was analyzed in the positive analysis fitting direction relative to Acetonitrile as the negative control and baseline of activity. Using a type of enzyme reporter, loss-of-signal activity can be used to understand changes in the enzymatic activity as they relate to the gene CYP3A4. Furthermore, this assay endpoint can be referred to as a primary readout, because this assay has produced multiple assay endpoints where this one serves a enzymatic activity function. To generalize the intended target to other relatable targets, this assay endpoint is annotated to the cyp intended target family, where the subfamily is xenobiotic metabolism. […]

The target in assay [5] is rat CYP2A2, Cyp2a2 (gene 24895) (UniProt P15149). The assay is described as follows: NVS_ADME_rCYP2A2: NovaScreen (NVS) CYP450-related Enzyme Activity (ADME) Assay for rat CYP2A2 (AID 2283116). On the procedure: as §1, with “NVS_ADME_rCYP2A2” for “NVS_ADME_hCYP3A4”, “gene-proteins” for “gene-proteins from insect cells”, “0.2” for “0.33”, “plate.NVS_ADME_rCYP2A2” for “plate.NVS_ADME_hCYP3A4”, “NVS_ADME_rCYP2A2,” for “NVS_ADME_hCYP3A4,”, “Cyp2a2.” for “CYP3A4.”

For assay [6], the target named is human Acid Phosphatase 1 (ACP1), ACP1 (gene 52) (UniProt P24666). The assay is described as follows: NVS_ENZ_hACP1: NovaScreen (NVS) Enzymatic Assay for human Acid Phosphatase 1 (ACP1) (AID 2283136). The method, boiled down: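 Cell-free fluorescence read-out of phosphatase activity, substrate and product separated by mobility shift, taken 1.5 h after compound addition; protein produced in Sf9. Single 25 uM duplicate screen, followed by concentration series for actives, scored as signal loss relative to DMSO.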

For assay [7], the target named is human Caspase 5 (CASP5), CASP5 (gene 838) (UniProt P51878). The assay is described as follows: NVS_ENZ_hCASP5: NovaScreen (NVS) Enzymatic Assay for human Caspase 5 (CASP5) (AID 2283137). The procedure, abridged:
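Chemicals were first tested in duplicate at 25 uM against recombinant caspase 5 from E. coli. Activity was read by fluorescence intensity 2 hours after dosing. Those passing a preset inhibition threshold were retested in singleton concentration-response up to 50 uM.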

Molecules are shown by their SMILES. Inconclusive results are not listed. Active and inactive are the calls of the source. Rule for the calls: active = hit-call score of the fitted dose curve at least 0.9, where 1 is the maximum; inconclusive = response in the unintended direction; inactive = score below 0.9.

human Caspase 5 (CASP5), CASP5 (gene 838), sequence (P51878 whole entry, looked up): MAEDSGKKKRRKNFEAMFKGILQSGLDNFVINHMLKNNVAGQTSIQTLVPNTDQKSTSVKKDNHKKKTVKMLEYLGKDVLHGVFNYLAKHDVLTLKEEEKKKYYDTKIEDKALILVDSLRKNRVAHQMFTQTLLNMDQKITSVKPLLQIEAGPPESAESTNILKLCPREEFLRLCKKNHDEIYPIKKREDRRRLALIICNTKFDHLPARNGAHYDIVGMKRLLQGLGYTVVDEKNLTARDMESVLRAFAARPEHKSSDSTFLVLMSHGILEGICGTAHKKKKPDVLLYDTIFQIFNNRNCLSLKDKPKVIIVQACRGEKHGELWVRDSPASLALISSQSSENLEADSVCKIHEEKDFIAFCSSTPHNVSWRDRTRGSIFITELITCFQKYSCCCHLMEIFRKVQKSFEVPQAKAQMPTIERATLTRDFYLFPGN
human CYP2D6, CYP2D6 (gene 1565), sequence (P10635 whole entry, looked up): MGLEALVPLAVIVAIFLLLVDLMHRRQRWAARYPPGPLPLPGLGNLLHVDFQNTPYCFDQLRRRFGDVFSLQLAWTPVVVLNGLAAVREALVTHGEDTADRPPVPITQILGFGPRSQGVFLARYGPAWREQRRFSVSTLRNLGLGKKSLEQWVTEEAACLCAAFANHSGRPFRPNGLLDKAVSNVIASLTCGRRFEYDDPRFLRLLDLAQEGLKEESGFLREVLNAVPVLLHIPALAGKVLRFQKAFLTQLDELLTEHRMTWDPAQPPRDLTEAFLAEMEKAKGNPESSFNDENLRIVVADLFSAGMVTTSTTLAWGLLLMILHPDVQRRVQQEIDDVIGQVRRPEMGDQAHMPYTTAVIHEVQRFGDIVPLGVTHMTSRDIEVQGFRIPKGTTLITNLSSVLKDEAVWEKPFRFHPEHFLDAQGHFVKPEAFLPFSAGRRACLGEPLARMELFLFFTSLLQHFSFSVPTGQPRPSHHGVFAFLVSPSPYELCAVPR
human Acid Phosphatase 1 (ACP1), ACP1 (gene 52), sequence (P24666 whole entry, looked up): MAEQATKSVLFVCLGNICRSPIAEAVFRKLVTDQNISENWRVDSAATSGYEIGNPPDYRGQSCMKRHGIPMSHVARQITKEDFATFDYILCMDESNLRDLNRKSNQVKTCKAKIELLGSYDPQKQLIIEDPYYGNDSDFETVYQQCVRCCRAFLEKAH
Cytochrome P450 3A4 (Homo sapiens), sequence (P08684 whole entry, looked up): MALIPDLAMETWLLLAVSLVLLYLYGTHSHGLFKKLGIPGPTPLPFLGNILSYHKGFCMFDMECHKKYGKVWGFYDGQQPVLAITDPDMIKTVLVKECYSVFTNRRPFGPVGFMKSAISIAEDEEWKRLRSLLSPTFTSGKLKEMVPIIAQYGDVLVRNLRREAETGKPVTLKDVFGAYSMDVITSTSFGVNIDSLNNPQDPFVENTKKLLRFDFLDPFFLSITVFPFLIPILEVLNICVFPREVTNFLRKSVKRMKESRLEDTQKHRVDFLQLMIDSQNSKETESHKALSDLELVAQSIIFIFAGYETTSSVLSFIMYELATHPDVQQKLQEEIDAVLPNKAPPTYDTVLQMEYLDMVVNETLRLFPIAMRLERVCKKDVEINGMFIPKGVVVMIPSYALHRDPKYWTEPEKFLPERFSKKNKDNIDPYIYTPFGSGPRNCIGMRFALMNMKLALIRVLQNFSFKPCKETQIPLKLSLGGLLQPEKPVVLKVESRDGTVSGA
human CYP1A2, CYP1A2 (gene 1544), sequence (P05177 whole entry, looked up): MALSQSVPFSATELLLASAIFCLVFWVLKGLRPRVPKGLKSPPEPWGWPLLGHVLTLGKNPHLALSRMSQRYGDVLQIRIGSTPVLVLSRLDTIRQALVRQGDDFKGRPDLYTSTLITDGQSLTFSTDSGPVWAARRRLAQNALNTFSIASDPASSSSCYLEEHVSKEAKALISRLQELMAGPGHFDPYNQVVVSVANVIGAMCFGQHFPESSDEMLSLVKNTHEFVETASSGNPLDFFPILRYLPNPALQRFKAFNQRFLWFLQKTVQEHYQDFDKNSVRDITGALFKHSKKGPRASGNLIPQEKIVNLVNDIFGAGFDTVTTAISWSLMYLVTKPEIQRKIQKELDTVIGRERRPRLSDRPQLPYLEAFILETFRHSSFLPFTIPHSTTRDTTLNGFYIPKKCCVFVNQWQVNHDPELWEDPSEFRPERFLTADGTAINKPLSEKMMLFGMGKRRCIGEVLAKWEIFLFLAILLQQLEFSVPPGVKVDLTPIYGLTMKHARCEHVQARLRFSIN
human CYP2C9, CYP2C9 (gene 1559), sequence (P11712 whole entry, looked up): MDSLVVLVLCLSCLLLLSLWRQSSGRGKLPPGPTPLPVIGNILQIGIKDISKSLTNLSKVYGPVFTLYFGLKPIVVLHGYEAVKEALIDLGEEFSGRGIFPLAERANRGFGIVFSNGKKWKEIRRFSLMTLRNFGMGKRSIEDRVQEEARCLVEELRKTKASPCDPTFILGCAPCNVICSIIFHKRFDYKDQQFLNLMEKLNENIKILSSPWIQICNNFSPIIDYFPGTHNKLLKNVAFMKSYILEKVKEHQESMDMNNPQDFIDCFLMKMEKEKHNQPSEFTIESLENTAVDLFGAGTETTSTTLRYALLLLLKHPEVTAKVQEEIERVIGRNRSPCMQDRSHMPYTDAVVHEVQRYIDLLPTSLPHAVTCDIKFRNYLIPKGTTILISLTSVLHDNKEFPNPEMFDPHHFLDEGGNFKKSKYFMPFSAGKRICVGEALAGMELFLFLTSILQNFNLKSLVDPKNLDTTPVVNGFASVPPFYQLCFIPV
rat CYP2A2, Cyp2a2 (gene 24895), sequence (P15149 whole entry, looked up): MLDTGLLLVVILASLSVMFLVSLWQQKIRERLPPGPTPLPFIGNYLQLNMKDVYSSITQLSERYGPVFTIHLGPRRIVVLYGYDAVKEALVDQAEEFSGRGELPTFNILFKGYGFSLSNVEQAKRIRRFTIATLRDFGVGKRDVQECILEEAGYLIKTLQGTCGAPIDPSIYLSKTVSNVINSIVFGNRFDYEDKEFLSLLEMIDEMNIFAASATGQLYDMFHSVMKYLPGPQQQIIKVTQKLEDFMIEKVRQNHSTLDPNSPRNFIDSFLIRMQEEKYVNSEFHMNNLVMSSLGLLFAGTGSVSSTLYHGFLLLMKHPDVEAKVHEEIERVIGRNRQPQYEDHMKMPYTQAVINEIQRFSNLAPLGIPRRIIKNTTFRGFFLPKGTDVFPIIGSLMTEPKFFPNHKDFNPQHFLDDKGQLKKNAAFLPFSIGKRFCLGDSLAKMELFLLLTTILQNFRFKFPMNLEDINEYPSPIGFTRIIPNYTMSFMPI

As usually defined, the AC50 is the concentration giving half of the maximal activity seen. `CCCCCC(C)OC(=O)COc1ccc(Cl)c2cccnc12` (stereo unspecified): the AC50 in assay [1] was 751 nM (active).

As for `CCCCCCCCCCCCCCCCCC[N+](C)(C)Cc1ccccc1`, the AC50 in assay [2] is 425 nM (active).

For the compound `c1cc[nH]c1`, in assay [2], the compound was called inactive.

Consider `CC1=NN(c2ccccc2)C(=O)C1`, for which the AC50 in assay [3] is 3060 nM (active).

In the case of `CC(C)C=O`, in assay [4], the AC50 is 5000 nM (active).

As to `CCCCC(CC)C(=O)OCCOCCOCCOCCOC(=O)C(CC)CCCC` (stereo unspecified), the compound was classed as inactive in assay [4].

For `NC(=NCCCCCCN=C(N)/N=C(\N)Nc1ccc(Cl)cc1)/N=C(\N)Nc1ccc(Cl)cc1`, the AC50 in assay [5] is 2840 nM (active).

Take `CCCCC(CC)C(=O)O` (stereo unspecified): the outcome in assay [6] was inactive.

For the compound `CCCCCCCCCCCCOS(=O)(=O)O`, in assay [6], the result was inactive. Also, in assay [7], the AC50 was 25000 nM (active).

On to `Cc1[nH]nc2c1N=C(c1ccccc1Cl)c1cc([N+](=O)[O-])ccc1N2`, for which, in assay [7], the compound was classed as inactive.

The values are drawn from PubChem BioAssay (EPA / NIEHS).
